Experimental data reported in PubChem BioAssay AID1159580 (chemical genetic matrix, 2015).
The whole screen tested about 5,500 compounds, of which about 2,000 (36%) were called active. Not shown: some 18% with an inconclusive outcome. Cut-off read from the data, not from the text of the source: active = normalized growth mostly below about 0.91 (no sharp cut-off); inconclusive = no clear call, values can overlap the other calls; inactive = mostly above about 0.92. Some of the results follow.

Experiment: chemical genetic growth profiling, strain panel (AID 1159580);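 note: tested at 20 µM; growth read once vehicle control cultures reached saturation at 30 °C; 1 = growth at the plate median or of vehicle wells; lower values mean less growth of the strain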
Conditions: S. cerevisiae deletion strains, growth OD

Measured: normalized growth

O=C(/C=C/c1ccc(O)cc1)c1ccccc1O
active: locus YAL021C, strain ccr4, hits give low values 0.762 | locus YAL026C, strain drs2, hits give low values 0.359 | locus YAL030W, strain snc1, hits give low values 0.359 | locus YBL061C, strain skt5, hits give low values 0.366 | locus YBR009C, strain hhf1, hits give low values 0.25 | locus YBR023C, strain chs3, hits give low values 0.452 | locus YBR171W, strain sec66, hits give low values 0.774 | locus YBR231C, strain swc5, hits give low values 0.382 | locus YBR279W, strain paf1, hits give low values 0.423 | locus YCL011C, strain gbp2, hits give low values 0.366 | locus YCL016C, strain dcc1, hits give low values 0.446 | locus YCL061C, strain MRC1, hits give low values 0.484 | locus YCL069W, strain vba3, hits give low values 0.256 | locus YCR088W, strain abp1, hits give low values 0.639 | locus YDL005C, strain med2, hits give low values 0.759 | locus YDL040C, strain nat1, hits give low values 0.683 | locus YDR001C, strain nth1, hits give low values 0.552 | locus YDR069C, strain doa4, hits give low values 0.859 | locus YDR137W, strain rgp1, hits give low values 0.255 | locus YDR159W, strain sac3, hits give low values 0.305 | locus YDR195W, strain ref2 1.15 [resistant] | locus YDR297W, strain sur2, hits give low values 0.554 | locus YDR334W, strain swr1, hits give low values 0.301 | locus YDR335W, strain msn5, hits give low values 0.382 | locus YDR392W, strain spt3, hits give low values 0.103 | locus YEL003W, strain gim4, hits give low values 0.236 | locus YEL037C, strain rad23, hits give low values 0.667 | locus YEL061C, strain CIN8 (second series), hits give low values 0.175 | locus YER015W, strain faa2, hits give low values 0.469 | locus YER016W, strain bim1, hits give low values 0.478 | locus YER111C, strain swi4, hits give low values 0.126 | locus YER155C, strain BEM2 (second series), hits give low values 0.128 | locus YFR010W, strain ubp6, hits give low values 0.768 | locus YGL167C, strain pmr1, hits give low values 0.703 | locus YGL173C, strain kem1, hits give low values 0.585 | locus YGL227W, strain vid30, hits give low values 0.169 | locus YGL240W, strain doc1, hits give low values 0.453 | locus YGL253W, strain hxk2, hits give low values 0.2 | locus YHR013C, strain ard1, hits give low values 0.441 | locus YHR027C, strain rpn1, hits give low values 0.624 | locus YHR030C, strain SLT2, hits give low values 0.0955 | locus YHR079C, strain IRE1, hits give low values 0.119 | locus YHR142W, strain chs7, hits give low values 0.14 | locus YJL092W, strain hpr5, hits give low values 0.586 | locus YJL095W, strain BCK1 (second series), hits give low values 0.202 | locus YJL095W, strain BCK1, hits give low values 0.105 | locus YJL115W, strain asf1, hits give low values 0.684 | locus YJL129C, strain trk1, hits give low values 0.463 | locus YJL154C, strain vps35, hits give low values 0.582 | locus YJL164C, strain tpk1, hits give low values 0.275 | locus YJL166W, strain qcr8, hits give low values 0.228 | locus YJL187C, strain SWE1, hits give low values 0.355 | locus YJR066W, strain TOR1, hits give low values 0.0115 | locus YKL160W, strain elf1, hits give low values 0.229 | locus YKR026C, strain gcn3, hits give low values 0.759 | locus YKR091W, strain srl3, hits give low values 0.71 | locus YLL001W, strain dnm1, hits give low values 0.488 | locus YLL026W, hits give low values 0.325 | locus YLL041C, strain sdh2, hits give low values 0.499 | locus YLR027C, strain aat2, hits give low values 0.271 | locus YLR113W, strain HOG1, hits give low values 0.125 | locus YLR221C, strain rsa3, hits give low values 0.229 | locus YLR258W, strain gsy2, hits give low values 0.426 | locus YLR262C, strain YPT6 (second series), hits give low values 0.301 | locus YLR320W, strain mms22, hits give low values 0.145 | locus YLR342W, strain FKS1, hits give low values 0.315 | locus YLR357W, strain rsc2, hits give low values 0.726 | locus YLR370C, strain arc18, hits give low values 0.713 | locus YLR384C, strain iki3, hits give low values 0.761 | locus YML120C, strain ndi1, hits give low values 0.246 | locus YMR058W, strain fet3, hits give low values 0.383 | locus YMR125W, strain sto1, hits give low values 0.171 | locus YMR129W, hits give low values 0.656 | locus YMR205C, strain PFK2, hits give low values 0.248 | locus YMR231W, strain pep5, hits give low values 0.529 | locus YNL071W, strain lat1, hits give low values 0.0982 | locus YNL183C, strain NPR1, hits give low values 0.00476 | locus YNL209W, strain ssb2, hits give low values 0.652 | locus YNL248C, strain rpa49, hits give low values 0.379 | locus YNL322C, strain KRE1 (second series), hits give low values 0.506 | locus YNR049C, strain mso1, hits give low values 0.569 | locus YOR001W, strain rrp6, hits give low values 0.385 | locus YOR070C, strain gyp1, hits give low values 0.331 | locus YOR080W, strain dia2, hits give low values 0.766 | locus YOR083W, strain WHI5, hits give low values 0.366 | locus YOR106W, strain vam3, hits give low values 0.321 | locus YOR231W, strain MKK1, hits give low values 0.102 | locus YOR265W, strain rbl2, hits give low values 0.584 | locus YOR270C, strain vph1, hits give low values 0.285 | locus YOR290C, strain snf2, hits give low values 0.214 | locus YPL051W, strain arl3, hits give low values 0.325 | locus YPL078C, strain atp4, hits give low values 0.256 | locus YPL106C, strain sse1, hits give low values 0.609 | locus YPL240C, strain hsp82, hits give low values 0.325 | locus YPL256C, strain CLN2, hits give low values 0.103
